# Values joined by “and” are separate entries in the source; they are usually repeats but may differ in a detail not shown here. Identical values can stand only once. About 9,900 (2.8%) of roughly 350,000 compounds were called active. Not shown: some 15% with an inconclusive outcome. The full list was thinned out, with actives kept by preference. Values without a mark were called inactive. The call rests on the fitted dose curve; in most records, active means well fitted activation curve with a large enough effect; inconclusive means small, poorly fitted or top-dose-only effect; inactive means no such curve, though single readings can be large or run the other way.
# Assay: A quantitative high throughput screen for small molecules that induce DNA re-replication in MCF 10a normal breast cells. Further: nearly all actives have a fitted effect of over 50% in size. On activity, positive = re-replication: % of control where 0% means no effect.
# Conditions: MCF 10A DNA re-replication, Hoechst nuclear intensity, 48 h; series mostly up to 46.1 µM; activity, positive = re-replication: at the top concentration
# Potency means the concentration at half of the fitted maximal effect.
Structure (SMILES),"activity, positive = re-replication [%]",Potency
Cc1c(Cl)cnc(NC(=O)COC(=O)C2CCCC2)c1Cl,-0.757,
COc1ccc(C(=O)COC(=O)CN2C(=O)C3CC=CCC3C2=O)c(OC)c1 (stereo unspecified),6.24,
CCOC(=O)N(Cc1ccccc1)C1CC1,-3.86,
Cc1cccc(NC(=O)CSc2nnc(-c3ccco3)o2)c1,13.8,
O=C(c1cc2ccccc2o1)N1CCN(S(=O)(=O)c2ccc(Cl)s2)CC1,14.5,
Cc1cccc(NC(=S)N2CCC(c3nc4ccccc4s3)CC2)c1,-2.25,
Cc1cccc(NC(=O)c2cc([N+](=O)[O-])ccc2N2CCN(C)CC2)c1,7.05,
CC(C)(C)OC(=O)C[C@@H]1C/C=C\C[C@@H](CC(=O)N[C@@H](CO)Cc2ccccc2)C(=O)N2CCC[C@H]2COC1=O,3.69,
O=S(=O)(c1ccccc1)N(CC(O)CN1CCCCC1)c1ccccc1 (stereo unspecified),4.96,
Cc1nn(-c2ccccc2)c(C)c1/C=C/C(=O)OC(C)C(N)=O (stereo unspecified),1.07,
S=c1[nH]nc(-c2ccc(Cl)cc2)n1CC1CCCO1 (stereo unspecified),1.01,
CCNc1nc(NCC)nc(N/N=C/c2ccc(O)c(OC)c2)n1,-0.389,
CC[C@]12c3[nH]c4cc(CCC(=O)N(C)C)ccc4c3CCN1C(=O)[C@@H](CC(=O)NCCCn1ccnc1)C[C@@H]2C(=O)N1CCN(C(=O)C2CC2)CC1,1.8,
CCN(CC(=O)Nc1ccc(NC(C)=O)cc1)C(=O)CSC(=S)N1CCCC1,6.12,
Cc1cccc(N2CCN(c3ccc(NC(=O)/C=C\C(=O)O)cc3)CC2)c1,3.14,
O=Cc1c(Nc2ccccc2Cl)nc2ccccn2c1=O,12.2,
O=c1oc2ccccc2cc1-c1csc(Nc2ccc(O)cc2)n1,,14.6 µM (active)
CN1C(=O)[C@H]2[C@@H](/C=C/c3ccccc3)N3C(=O)CN(Cc4ccc(-c5ccccc5)cc4)C(=O)[C@@]3(C)[C@H]2C1=O,9.52,
N#CCC(=O)Nc1ccc(C(=O)OCC(=O)Nc2sc3c(c2C#N)CCCC3)cc1,2.07,
O=C(CC1NCCNC1=O)Nc1ccc(Oc2ccccc2)cc1 (stereo unspecified),-9.06,
Cc1cccn2c(=O)c(/C=C(\C#N)C(N)=O)c(N3CCCCCC3)nc12,-9.87,
FC(F)(F)c1cc(-c2ccco2)nc(NCc2ccc(Cl)cc2)n1,,16.4 µM (active)
COC(=O)Nc1nc2ccc(Sc3ccccc3)cc2[nH]1,,904 nM (active) and 1.16 µM (active)
Cc1ccc(N(NC(=O)C(C)(C)O)C(=O)c2ccccc2)cc1C,-12.8,
CC1CCCN(CC(=O)Nc2cc(Cl)ccc2Oc2ccccc2)C1 (stereo unspecified),,18.4 µM (active)
CCOc1cc(NC(=O)c2ccccn2)c(OCC)cc1NC(=O)c1ccc(OC)cc1,,3.26 µM (active)

Structure (SMILES),"activity, positive = re-replication [%]",Potency
O=C(COC(=O)c1ccc(Br)o1)NC12CC3CC(CC(C3)C1)C2,2.1,
C#CCOCCOCCOCCNc1nc(N2CCN(C(=O)[C@H](CCC(=O)O)n3cc(CN)nn3)CC2)nc(N2CCN(C(=O)[C@H](CCC(=O)O)n3cc(CN)nn3)CC2)n1,-1.24,
C#Cc1ccc([C@@H]2C=C(C(=O)O)O[C@H](OCCCCO)C2)cc1,-5.28,
COc1ccc(-c2cc3ccc(OCc4nn[nH]n4)cc3oc2=O)cc1,2.51,
O=C(c1cc(=O)c2ccccc2o1)N1CCN(c2ccccc2)CC1,-1.76,
O=C(Nc1cccc(-c2nc3ccccc3[nH]2)c1)c1ccc(C(=O)Nc2cccc(-c3nc4ccccc4[nH]3)c2)cc1,1.27,
O=C(NCCN1CCOCC1)c1ccc2c(c1)ncn2C1CCCC1,-3.91,
Cc1csc(NC(=S)Nc2cccc(Cl)c2)n1,,20.6 µM (active)
O=C(CNC(=O)c1ccccc1Br)NNC(=O)c1cccs1,-1.43,
COc1cccc(CC2(CO)CCN(Cc3cnc(-c4cccc(C)c4)nc3)CC2)c1,16.8,
CC1(C)C(=O)CCC2(C)C1=CCC1C2C(=O)CC2(C)C1CCC2(O)C(=O)CO (stereo unspecified),-0.698,
CN=C(Nc1cccc(S(=O)(=O)N2CCOCC2)c1)c1ccccc1,-0.997,
O=C(CN1C(=O)c2cccc3cccc1c23)Nc1ccccc1,,20.6 µM (active)
Cc1cccc(N2O[C@H]3C=CC2CCCC3)n1,-0.361,
Cc1cccc(NC(=O)c2sc3nc(N4CCOCC4)c4c(c3c2N)CCCC4)c1,,2.91 µM (active)
Cc1sc2ncnc(N3CCC(C(=O)Nc4ccc(F)cc4Cl)CC3)c2c1C,8.78,
CC/C(=C(/c1ccccc1)c1ccc(OCC[N+](C)(C)C)cc1)c1ccccc1,26.2,
Cc1nn(-c2ccccc2)c(Cl)c1C(=O)Nc1ccccc1,0.187,
Cc1ccc(CCNC(=O)c2ccc3nc4ccccc4c(=O)n3c2)cc1,9.46,
CC(C)(C)OC(=O)C[C@@H]1C/C=C\C[C@@H](CC(=O)N(CCO)Cc2ccccc2)C(=O)N[C@H](Cc2ccccc2)COC1=O,,20.6 µM (active)
S=C1SCN(CCN2CCOCC2)CN1Cc1ccccc1,5.55,
O=C(CCNC(=O)c1ccccc1)Nc1nc2ccccc2s1,0.61,
CCOC(=O)C1=C(NC(=S)NC(=O)c2ccccc2)c2ccccc2CC1(C)C,,4.11 µM (active)
O=C(COC(=O)c1ccccn1)NNC(=O)c1ccc(Br)cc1,16.2,
COc1ccc(S(=O)(=O)N(C)C[C@H]2Oc3c(NC(=O)Nc4ccc5c(c4)OCO5)cccc3C(=O)N([C@H](C)CO)C[C@@H]2C)cc1,21.1,
